According to PubChem BioAssay AID588591 (National Center for Advancing Translational Sciences (NCATS), 2011):
Among all 390,000 compounds or so, about 4,700 (1.2%) were called active. A call without a number means that no potency is given here. Another 4% or so got no clear call; they are omitted. Calls come from the whole dose curve; as a rule, active = well fitted inhibition curve with a large enough effect; inconclusive = small, poorly fitted or top-dose-only effect, or another doubt; inactive = no such curve, though single readings can be large or run the other way. The full list was thinned out, with actives kept by preference.

Molecular target: DNA polymerase eta (Homo sapiens) (UniProt Q9Y253)
Sequence (Q9Y253 whole entry, looked up): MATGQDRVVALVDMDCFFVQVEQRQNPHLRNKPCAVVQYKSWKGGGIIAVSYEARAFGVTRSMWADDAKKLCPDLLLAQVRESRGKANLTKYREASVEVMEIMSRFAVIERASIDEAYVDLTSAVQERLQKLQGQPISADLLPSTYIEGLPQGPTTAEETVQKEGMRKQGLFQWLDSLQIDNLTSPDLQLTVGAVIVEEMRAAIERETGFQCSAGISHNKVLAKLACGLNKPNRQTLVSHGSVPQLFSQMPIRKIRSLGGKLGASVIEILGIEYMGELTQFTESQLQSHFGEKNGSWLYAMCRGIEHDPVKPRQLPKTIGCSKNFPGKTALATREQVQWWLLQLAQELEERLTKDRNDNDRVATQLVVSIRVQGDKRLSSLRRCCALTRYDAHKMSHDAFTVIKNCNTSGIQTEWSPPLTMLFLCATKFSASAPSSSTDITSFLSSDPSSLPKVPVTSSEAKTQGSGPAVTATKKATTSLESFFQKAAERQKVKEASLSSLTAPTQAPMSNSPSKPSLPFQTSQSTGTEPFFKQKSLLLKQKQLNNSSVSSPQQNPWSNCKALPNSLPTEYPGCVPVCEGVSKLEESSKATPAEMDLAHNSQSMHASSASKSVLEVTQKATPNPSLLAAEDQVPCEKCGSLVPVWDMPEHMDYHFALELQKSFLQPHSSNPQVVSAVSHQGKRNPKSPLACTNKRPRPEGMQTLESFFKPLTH
Experiment: qHTS for Inhibitors of Polymerase Eta
Details: recombinant Pol eta, fluorescent DNA replication assay; series mostly up to 114 µM
Excerpt: The Y-family of DNA polymerases, such as Pol eta, are specifically involved in DNA repair. Pol eta copies undamaged DNA with a lower fidelity than other DNA-directed polymerases. However, it accurately replicates UV-damaged DNA; when thymine dimers are present, this polymerase inserts the complementary nucleotides in the newly synthesized DNA, thereby bypassing the lesion and suppressing the mutagenic effect of UV-induced DNA damage. […] Thus, while pol eta's (and most likely iota's) normal function is to protect humans against the deleterious consequences of DNA damage, under certain conditions they can have deleterious effects on human health. As a consequence, we propose to utilize a high throughput replication assay to identify small molecule inhibitors of pol eta. In a collaboration between the National Institute of Child Health & Human Development (NICHD) and NIH Chemical Genomics Center, a high-throughput, fluorescent screen was developed to screen the NIH Molecular Libraries Small Molecule Repository (MLSMR). This screen is used to identify inhibitors of pol eta. NIH Chemical Genomics Center [NCGC] NIH Molecular Libraries Probe Centers Network [MLPCN] MLPCN Grant: MH090825 Assay Submitter (PI): Roger Woodgate, NICHD)
Three microliters of reagents (buffer in column 3 and 4 as negative control and 10 nM Pol eta in columns 1, 2, and 5-48) were dispensed into a 1,536-well black solid-bottomed plate. Compounds (23 nL) were transferred via Kalypsys pin tool equipped with 1536-pin array. The plates were then incubated for 15 min at room temperature, and 1 µL substrate (50 nM final concentration) was added to start the reaction and kinetically read twice at 0 min and 10 min on the Viewlux reader
Potency is the fitted concentration of half-maximal effect.

Structure (SMILES)	Potency
COc1ccc(Cn2ccnc2SCC(=O)NCc2ccco2)cc1	inactive
COc1ccc(CNC(=O)Cc2coc3ccc(C(C)C)cc23)cc1	inactive
CCCn1c2ccccc2c2cnn(CC(=O)N(C)c3ccccc3CC)c(=O)c21	inactive
Cc1ccsc1C(=O)NCCc1ccco1	22.4 µM (active)
Cc1ccccc1C(=O)Nc1nnc(S(=O)(=O)N(C)c2ccc(Cl)cc2)s1	inactive
Cc1ccccc1-c1nc(SCC(=O)N(C)c2ccccc2)c2c(=O)n(C)c(=O)n(C)c2n1	inactive
COc1ccc(/C=C/c2noc(-c3ccccc3O)n2)cc1OC	inactive
COc1ccc(-c2cn3c(C)c(C(=O)Nc4cc(C)cc(C)c4)sc3n2)cc1	inactive
O=C(CC1N=C2c3ccccc3N=C(SCc3ccc(F)cc3)N2C1=O)NCc1cccs1 (stereo not drawn)	inactive
Cc1ccc(NS(=O)(=O)c2ccc(N/N=C/c3ccccc3OCC(=O)O)c([N+](=O)[O-])c2)c(C)c1	70.8 µM (active)
CCOc1ccc(CCNC(=O)CN(c2ccc(C)cc2)S(=O)(=O)N(C)C)cc1OCC	inactive
Cc1ccc(S(=O)(=O)Nc2nc(N)n(-c3ccccc3)n2)cc1	inactive
CCOc1ccccc1NC(=O)c1ccc2c(c1)CCN2S(=O)(=O)c1ccc(C)cc1	inactive
CCc1ccccc1N1C(=O)CN(S(=O)(=O)CC)CC1(C)C(=O)NC1CCCCC1 (stereo not drawn)	inactive
NC(CSC(c1ccccc1)(c1ccccc1)c1ccc(-c2ccccc2)cc1)C(=O)O (stereo not drawn)	25.1 µM (active)
COc1c(Cl)cc(C(=O)N(Cc2ccccc2F)C2CCS(=O)(=O)C2)cc1Cl (stereo not drawn)	inactive
COc1cccc(NC(=O)c2ccc3nc(CCc4ccccc4)oc3c2)c1	inactive
Cc1cccc(N2CCN(C(=O)CCSCc3ccccc3F)CC2)c1C	inactive
O=C(NCc1ccccc1)C1=C[C@@H](c2ccccc2)C[C@@H](OCCCCO)O1	inactive
Cc1ccc(CCNC(=O)c2ccc(CNS(=O)(=O)c3ccc(C)cc3)cc2)cc1	inactive
Cc1ccc(-n2nc(C)c3c(C)cc(=O)n(CC(=O)Nc4ccc(C(C)C)cc4)c32)cc1	inactive

Structure (SMILES)	Potency
Cc1c(CC(=O)N2CCN(C(=O)C3COc4ccccc4O3)CC2)c(=O)oc2c(O)c(O)ccc12 (stereo not drawn)	2 µM (active)
Cc1cccc2nc(-c3ccc(Cl)s3)c(Nc3ccc4c(c3)OCCO4)n12	inactive
Cc1oc(-c2ccccc2)nc1Cn1c(SCc2cccc(C(F)(F)F)c2)nc2cccnc21	inactive
COc1ccc(-c2cc3ccc(OCc4nn[nH]n4)cc3oc2=O)cc1	17.8 µM (active)
COc1cc(Cl)c(NC(=O)CC(C)S(=O)(=O)c2cc3c(cc2C)NC(=O)CO3)c(OC)c1 (stereo not drawn)	inactive
O=C(NC1CCCCC1)C1CCCN(S(=O)(=O)c2ccc(Br)s2)C1 (stereo not drawn)	inactive
Cn1c(=O)c2c(SCC(=O)N3CCc4ccccc43)nc(-c3ccc(Cl)cc3)nc2n(C)c1=O	inactive
Cc1nc2c(C(=O)NCc3ccc4c(c3)OCO4)c[nH]n2c(=O)c1Cc1ccccc1F	89.1 µM (active)
CC(=O)c1nn(-c2ccc(OC(F)(F)F)cc2)nc1Nc1ccccc1	inactive
Oc1ccccc1-c1nc(/C=C/c2ccc(F)cc2)no1	inactive
O=C(N/N=C/c1cccc([N+](=O)[O-])c1)C1CC(=O)N(c2ccc(Br)cc2)C1 (stereo not drawn)	inactive
C=CC1C(OC2OC(CO)C(O)C(O)C2O)OC=C(C(=O)OC)C1CC1CC(=O)CC(CC(=O)CCc2ccc(O)cc2)O1 (stereo not drawn)	inactive
Cc1ccc2nc3c(cc(C(=O)NC4CCCCC4)c(=N)n3C(C)C)c(=O)n2c1	inactive
Cc1c(Cl)cnc(NC(=O)COC(=O)C2CCCC2)c1Cl	35.5 µM (active)
COc1ccc(-c2cc(NCc3ccc(F)cc3)n3cnnc3n2)cc1	inactive
O=C1OC(C(=O)Nc2cccc(Br)c2)Cc2ccccc21 (stereo not drawn)	inactive
COc1ccc(S(=O)(=O)Nc2cc3c(C(=O)OC(C)C)c(C)oc3c3ccccc23)cc1	inactive
COC(=O)c1ccc2c(c1)N(CC(=O)Nc1ccc(C)c(C)c1)C(=O)c1ccccc1S2	inactive
O=[N+]([O-])c1ccc(C=Nc2ccc(Cl)cc2Cl)s1	89.1 µM (active)
CCOc1cccc(CNC(=O)c2ccc(N3CCCC3)c(NC(=O)Nc3ccccc3CC)c2)c1	inactive
COc1cc(C(=O)NCCc2csc3nc(-c4ccccc4C)nn23)cc(OC)c1OC	inactive

Structure (SMILES)	Potency
Cc1ccc(C)c(N2CCN(CCCNC(=O)Nc3ccc(Cl)cc3)CC2)c1	inactive
COc1ccccc1OC(C)C(=O)Nc1ccc(S(=O)(=O)Nc2nccs2)cc1 (stereo not drawn)	inactive
Cc1cccc(C(=O)NC(=S)N2CCN(c3ccc([N+](=O)[O-])cc3)CC2)c1	inactive
COC(=O)C1=C(C)NC2=C(C(=O)c3ccccc32)C1c1ccc(-c2ccc(C(=O)O)cc2)o1 (stereo not drawn)	31.6 µM (active)
CCOC(=O)c1ccc(NC(=O)CCS(=O)(=O)c2ccc3c(c2)oc(=O)n3C)cc1	inactive
CCOC(=O)c1c(SCC(=O)Nc2cccc(C)c2C)nc(=O)[nH]c1C	inactive
O=[N+]([O-])c1cc(Cl)cc(/C=N/NC(=S)Nc2cc(S(=O)(=O)N3CCOCC3)ccc2Cl)c1O	50.1 µM (active)
CCOC(=O)c1ccc(NC(=O)c2csc3c2CCCCC3)cc1	inactive
Cc1ccc(C)c(NS(=O)(=O)c2ccc(OCC(=O)NCc3cccnc3)cc2)c1	inactive
Cc1ccc(-c2nnc(SCC(=O)NCc3ccccc3)nc2-c2ccc(C)cc2)cc1	inactive
Fc1ccc(C(Nc2ccc(Cl)c(C(F)(F)F)c2)c2nnc(-c3ccccc3)o2)cc1 (stereo not drawn)	inactive
COc1ccc(CCC(=O)NCc2ccc3c(c2)CCN3C(=O)c2ccc(F)cc2)cc1	inactive
CSc1cccc(NC(=O)CN2C(=O)CCc3cc(S(=O)(=O)N4CCCCC4)ccc32)c1	inactive
COc1ccccc1CNC(=O)c1ccccc1NC(=O)c1nsc2ccccc12	inactive
C/C=C(\C)C(=O)N1CC2(CC(c3cccc(NC(=O)CCCCC)c3)=NO2)C[C@@H]1C(N)=O (stereo partly drawn)	inactive
CC(=O)c1ccc(N2CCN(C3C(=O)c4ccccc4N3C(C)=O)CC2)cc1 (stereo not drawn)	inactive
COc1ccccc1Nc1c2c(nc3ccc(NC(=O)/C=C/c4cc(OC)c(OC)c(OC)c4)cc13)CCCC2	inactive
Cn1c(N)c(C(=O)COC(=O)c2ccccc2NCc2ccco2)c(=O)n(C)c1=O	inactive
CC(C)(C)NC(=O)CSc1nc(-c2ccc(F)cc2)cc(C(F)(F)F)n1	inactive
CCOC(=O)c1cc(OC(=O)c2ccccc2Cl)n(-c2ccccc2)n1	inactive
C=CCOC(=O)C1=C(C)NC(SCC(=O)OCC)=C(C#N)C1c1ccc(C)cc1 (stereo not drawn)	17.8 µM (active)
